Shown are actives, neighbours in structure and some others; about 21% of the full set was active somewhere.
Pf growth 48h: P. falciparum growth inhibition at 48 hours (one generation); P. falciparum luciferase growth in erythrocytes, 48 h; Potency, µM (top dose mostly 28.7 µM), without a hit: at the highest dose activity change, negative = inhibition, actives largely listed as inhibitors; hit rate 5.9% among 310,000; AID 504832; active means well fitted inhibition curve with a large enough effect; inconclusive means small, poorly fitted or top-dose-only effect, or another doubt; inactive means no such curve, though single readings can be large or run the other way; further: potency means the concentration at half of the fitted maximal effect; on the % scale 0 is the no-effect control and ±100 the full control effect
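Here the parasites carry a stable luciferase gene and grow inside erythrocytes in Albumax-based RPMI medium with compound for one erythrocytic cycle. Activity is scored as loss of luminescent signal.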
SARS PLP yeast: inhibitors of SARS-CoV papain-like protease in yeast | Potency, µM (highest dose often 32.9 µM), without a hit: top-dose activity, positive = growth rescue, actives largely listed as activators | hit rate 0.19% among 330,000 | S. cerevisiae expressing SARS-CoV PLpro, growth rescue | AID 485353; further: potency means the concentration at half of the fitted maximal effect; 0% is about no effect; nearly all actives have a fitted effect of over 55% in size
Cycloheximide cs: affects cycloheximide protein synthesis inhibition readout, counter-screen. max response, %. cell reporter, cycloheximide protein synthesis inhibition counterscreen. AID 2314. hit rate 12% among 300,000; in the data active means max response mostly above about 13%, no sharp cut-off; inactive means mostly below about 14%; further: read at 38.3 µM for the half of the compounds with a filed dose; 0% is about no effect
Shiga toxin inh: Shiga toxin inhibition; Vero cells, Shiga toxin protein synthesis inhibition reporter; inhibition, % at 38.7 µM; hit rate 9.2% among 290,000; in the data active means inhibition mostly above about 28%, no sharp cut-off; inactive means mostly below about 43%; further: 0% is about no effect
NS1 inh: blocks influenza NS1 protein function; Potency, µM (doses to about 46.1 µM), for inactives: at the highest dose activity, positive = more growth; hit rate 0.4% among 270,000; AID 2326; further: potency means the concentration at half of the fitted maximal effect; actives are rising curves; nearly all actives have a fitted effect of over 50% in size
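Growth recovery, yeast-based: influenza A NS1 expressed in S. cerevisiae causes slow growth, and suppressors are detected by OD600. The parent strain without NS1 is used as positive control.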
Pf growth 96h: inhibits malaria parasite growth, 96 h; P. falciparum luciferase reporter growth, 96 h; hit rate 6.9% among 320,000; Potency, µM (highest dose often 28.7 µM), for inactives: top-dose activity change, negative = inhibition, usual class: inhibitors; active means well fitted inhibition curve with a large enough effect; inconclusive means small, poorly fitted or top-dose-only effect, or another doubt; inactive means no such curve, though single readings can be large or run the other way; further: potency means the concentration at half of the fitted maximal effect; on the % scale 0 is the no-effect control and ±100 the full control effect
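Two parasite generations (96 h, 37 C, 5% CO2) of compound exposure in infected erythrocytes (0.05% parasitemia, 2% hematocrit). Luciferase-reporter P. falciparum; decreased luminescence indicates inhibited growth, aimed at apicoplast-acting delayed death.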
An asterisk follows results filed as active; u = inconclusive; x = no result shown; [ ] = another dose, or the depositor's remark. Unless noted, the call rests on the fitted dose curve.

SMILES	Pf growth 48h	SARS PLP yeast	Cycloheximide cs	Shiga toxin inh	NS1 inh	Pf growth 96h
O=C(CN(C(=O)C1CSC(=O)C1)c1ccc(F)cc1)NCc1ccc2c(c1)OCO2 (stereo not given)	-3%	-1%	-4	-13	5%	u
COc1ccc(N2CCN(C(=O)COC(=O)c3ccc(-n4nc(C)cc4C)cc3)CC2)cc1	2%	0%[6.58 µM]	x	x	x	-8%
COc1cc(C(=O)NC(=S)Nc2ccc3c(c2)C(=O)N(C)C3=O)cc(OC)c1OC	47%	2%	0	7	15%	6%
CSc1ncccc1C(=O)OCc1ccccc1Cl	74%	-9%	41*	60	x	24%
O=C(Nc1ccc(N2CCCCCC2)cc1)c1cccc(S(=O)(=O)N2CCOCC2)c1	13µM*	5%	x	x	x	10µM*
CCOc1ccc2c(c1)C(N(CCN1CCOCC1)C(=S)Nc1ccccc1OC)CC(C)(C)O2 (stereo not given)	u	3%	3	-5	x	10µM*
COc1ccc(NC(C)c2ccccc2)cc1 (stereo not given)	74%	9%	35*	84*	x	u
CC(C)(C)CN1CCN(CC#Cc2ccccc2)CC1CCO (stereo not given)	14%	7%	17*	34	22%	u
Cc1ccc(C(C)C)c(OCc2ccc(C(=O)N/N=C/c3ccc(C(=O)O)cc3)cc2)c1	u	-1%	11*	25	-46%	-5%
COC(=O)/C(=C\Nc1ccc(Cl)cc1Cl)NC(=O)c1ccccc1	2%	x	-2	3	-15%	17%
Cc1nc(NC(=O)c2ccc(F)cc2)nc2cc3c(cc12)OCO3	43%	4%	18	27	-3%	45%
COC(=O)[C@@H]1C[C@@]2(O)[C@H](O)[C@H](O)[C@H](O)C[C@H]2N1C/C=C/c1ccccc1	47%	1%	-5	-6	2%	17%
CCCOC1(NC(=O)c2ccccc2)C(C)=CC(=O)C=C1C	15%	-1%	-2	-5	-2%	3.3µM*
S=C(Nc1ccccc1)N1CCCCCC1	37%	17%	10	-6	3%	33%
CC[n+]1c(/C=C/c2cc([N+](=O)[O-])ccc2O)ccc2ccccc21	u	-5%	1	7	4%	95%
COc1ccc(C2C(C#N)=C3NC(=O)c4c(sc5c4CCCCC5)N3C3=C2C(=O)CC(C)(C)C3)cc1 (stereo not given)	u	1%	-4	34	u	u
NC(=O)c1nsc(C(=O)N(Cc2ccccc2Cl)C(C(=O)NCC2CCCO2)c2ccc(O)cc2)c1N (stereo not given)	u	-3%	-4	-6	-12%	1%
O=C(OCc1cc([N+](=O)[O-])cc2c1OCOC2)c1ccc2ccccc2n1	5%	-1%	6	2	x	7%
COc1ccccc1CN1C(=NC(=O)C2CCCCC2)SC2CS(=O)(=O)CC21 (stereo not given)	23%	11%	-4	-1	9%	36%
O=C(Cc1c[nH]c2ccccc12)NCC(=O)Nc1ccc(F)c(F)c1F	1%	3%	x	x	x	28%
CCCCOc1cccc(NC(=O)CSc2nccn2C)c1	20%	-1%	8.8*	37	-2%	-13%
COc1cccc(NC(=O)Cn2c(=O)n(CCC(=O)NC3CCN(Cc4ccccc4)CC3)c(=O)c3ccccc32)c1	u	0%	3	12	11%	15µM*
Cc1nc(-c2cc(-c3nc(-c4ccc(C(C)(C)C)cc4)no3)no2)cs1	9%	1%	-1	4	-1%	28%
O=C(Nc1ccc(C2SCCS2)cc1)c1ccccc1	144%	-5%	60*	136*	-3%	245%
Cn1cc(Br)c(C(=O)Nc2ccc3c(C(F)(F)F)cc(=O)oc3c2)n1	4%	2%	1	11	-1%	-22%
SMILES	Pf growth 48h	SARS PLP yeast	Cycloheximide cs	Shiga toxin inh	NS1 inh	Pf growth 96h
O=C(COC(=O)c1cc[n+]([O-])cc1)Nc1ccc(F)c([N+](=O)[O-])c1	5%	-11%	-2	-5	19%	-4%
CCOc1ccc2nc(SC3CC(=O)N(c4ccc(C)cc4)C3=O)sc2c1 (stereo not given)	18%	-16%	2	-5	8%	-11%
O=C(CN(c1ccccc1)S(=O)(=O)c1ccccc1[N+](=O)[O-])Nc1cccnc1	4%	1%	-1	3	11%	u
Cc1cccc(C(=O)NCCc2nnc(SCC(=O)Nc3cccc(C(=O)O)c3)n2C)c1	7%	-7%	-2	-8	2%	-3%
OC(CNCC1(N2CCCCC2)CCCCC1)COc1ccc(Cl)cc1Cl (stereo not given)	3.3µM*	0%	-2	-3	x	u
O=C(NCC1CCCO1)c1ccc(Oc2ccc([N+](=O)[O-])cc2Cl)cc1 (stereo not given)	-3%	-1%	2	15	-35%	35%[1.15 µM]
CC(C)c1ccc(OCc2cccc(C(=O)N/N=C/c3cccnc3)c2)cc1	278%	-5%	133*	164*	11%	130%
Cc1cc(C)cc(NC(=O)C2C3C=CC4(O3)C2C(=O)N(CCN2CCCCC2)C4C(=O)NC2CCCCC2)c1 (stereo not given)	u	2%	-3	-2	-2%	10µM*
CCOC(=O)c1c(C)[n+](-c2ccc(C)cc2)c(CC)c2cc(OC)c(OC)cc12	0.83µM*	0%	-8	-5	4%	0.74µM*
CC1CCCC(N2CCN(C(=O)c3ccc([N+](=O)[O-])cc3)CC2)C1 (stereo not given)	-15%	-6%	1	-11	12%	u
CC(=O)c1cc(CN2CCN(CCc3ccccc3)C(CCO)C2)cs1 (stereo not given)	-28%	0%	-1	-2	3%	u
Cc1noc(C)c1C(=O)Nc1ccc(-n2ccc(C(F)(F)F)n2)cc1	6%	0%	1	-5	1%	-18%
Cc1ccc(NC(=O)CSCc2ccc(F)cc2)cc1	56%	0%	51*	76*	-37%	82%
COc1cccc2c1O/C(=N\O)C(C(=O)Nc1ccc(C)cc1)C2 (stereo not given)	14%	-3%	13*	22	-4%	-18%
Cn1cccc1Cc1nnc(SCC(=O)Nc2ccc3c(c2)OCO3)n1-c1ccc(F)cc1	u	-12%	-3	-8	-18%	u
COc1ccc(C(=O)OCC(=O)NC2CCCCCC2)cc1OC	u	-1%	x	x	x	u
Cc1noc(C)c1CSCC(=O)Nc1nc2ccccc2s1	17%	-6%	21*	8	0%	u
Cc1ccc(F)c(CNC(=O)C2CCC(=O)N(CCN3CCOCC3)C2)c1F (stereo not given)	5%	u	-3	-3	4%	u
CCC(C)(C)n1nnnc1CN(Cc1ccc(Cl)cc1)Cc1ccco1	10µM*	-25%	1	12	-49%	u
CCCN=C1N/C(=C\c2ccco2)C(=O)N1c1ccccc1	x	-6%	-5	-17	1%	-20%
CC(=O)c1cccc(NC(=O)C2C3C=CC(C3=C(c3ccccc3)c3ccccc3)C2C(=O)O)c1 (stereo not given)	-29%	-1%	11*	47	x	u
COc1cc(C)c(S(=O)(=O)NCc2cccnc2)cc1C	0%	1%	-1	-17	-2%	-11%
FC(F)(F)c1cc(CCN2C(=S)NC[C@@H]2Cc2ccccc2)cc(C(F)(F)F)c1	u	0%	-2	-10	13%	u
N#C/C(=C\c1ccc(OCCN2CCOCC2)cc1)C(=O)Nc1ccccc1	7%	19%	20*	17	-8%	u

High-throughput results (PubChem BioAssay)
